# Test results from PubChem BioAssay AID624134 (Broad Institute, 2012).
# Screen size: about 1,600 compounds; about 1,100 (69%) were called active. The set was probably picked from earlier hits. Not all results are given here. Results with a measured potency or affinity are listed apart. Records with an inconclusive call do not appear.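 How the source made its calls: active means signal drop with fitted half-maximal concentration no higher than twice the top valid tested concentration; inconclusive means flat curve with 30 to 70% signal loss, or poor fit; inactive means the rest, including signal rises and flat curves within 30%.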
# Experiment: loss of viability in HepG2 cells – cell-based, CellTiter-Glo, cherry-picked, cytotoxicity control for Shn3 inhibitor project, dose response (AID 624134);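 further: 0% = median of neutral control wells and -100% = median of positive control wells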
# Details: CellTiter-Glo ATP luminescence, 48 h; series mostly up to 35 µM; activity change, negative = cytotoxicity: at the top concentration
row,Compound,"activity change, negative = cytotoxicity"
1,CCCCC[C@H]1CN(Cc2ccc(OC)cc2)C(=O)[C@@H]1CC(=O)NCc1ccccc1,-12.3% (inactive)
2,CSc1nnc(NC(=O)c2nc(S(=O)(=O)Cc3ccccc3F)ncc2Cl)s1,-11% (inactive)
3,Cc1ccc(CS(=O)(=O)c2ncc(Cl)c(C(=O)Nc3nnc(C)s3)n2)cc1,-16% (inactive)
4,CCn1c(=O)c(C(=O)Nc2nc3ccccc3[nH]2)c(O)c2ccccc21,1.78% (inactive)
5,CCOC(=O)c1c(C)[nH]c(C)c1C(=O)CSc1nc2ccccc2c(=O)n1-c1ccc(CC)cc1,-19.7% (inactive)
6,CCOC(=O)Cn1c(S(=O)(=O)Cc2ccccc2Cl)nc(-c2ccccc2)c1-c1ccccc1,-12.6% (inactive)
7,CCOC(=O)Cn1c(=O)c(-c2cc(Br)ccc2N)nc2ccccc21,-8.59% (inactive)
8,CCOC(=O)c1cccc(NC2c3ccccc3C(=O)N2Cc2ccco2)c1 (stereo not given),-2.92% (inactive)
9,CSc1nnc(-c2ccco2)n1-c1ccccc1,0.586% (inactive)
10,CCC(C)c1ccc(S(=O)(=O)N2CCN(C(=O)c3ccc(Cl)c(S(=O)(=O)N4CCOCC4)c3)CC2)cc1 (stereo not given),-13.9% (inactive)
11,CCCCCCC#Cc1ccc2c(c1)COc1c3ccccc3nn1-2,-0.219% (inactive)
12,O=C(O)C1(Nc2ccccc2Cl)CCCC1,-3.18% (inactive)
13,Cc1ccn2cc(-c3ccc(O)c(O)c3)nc2c1,0.075% (inactive)
14,Cc1ccc(-c2cn3cc(C)ccc3n2)cc1,-9.81% (inactive)
15,COC(=O)C12OCC34C(CC5C(C)=C(O)C(=O)CC5(C)C3C(O)C1O)OC(=O)C(OC(=O)C=C(C)C)C24 (stereo not given),0.417% (inactive)
16,O=C(NCCCn1ccnc1)C(=O)NCC1OCCCN1S(=O)(=O)c1ccccc1 (stereo not given),3.35% (inactive)
17,CC(C)c1c(O)c2c(n(-c3ccccc3)c1=O)CCCC2,5.24% (inactive)
18,Cc1ccc(NC(=O)c2cc3ccccc3oc2=O)cc1S(=O)(=O)N(C)C,-2.4% (inactive)
19,O=C1CCc2cccc(O)c2N1,3.06% (inactive)
20,Cc1ccc(Cn2ccc(NC(=O)c3nn(C)cc3[N+](=O)[O-])n2)cc1,-12.5% (inactive)
21,Cc1ccc(C(=O)Nc2cnc3ccccc3c2)cc1,-4.82% (inactive)
22,COC(=O)c1ccccc1NC(=S)N(Cc1ccc2c(c1)OCO2)Cc1cc2cc(OC)ccc2[nH]c1=O,-10.8% (inactive)
23,CC(C)c1nnc(NC(=O)c2nc(S(=O)(=O)Cc3ccc(F)cc3)ncc2Cl)s1,-7.09% (inactive)
24,COCc1nn2c(N)c(C#N)cnc2c1-c1ccccc1,0.007% (inactive)

row,Compound,"activity change, negative = cytotoxicity"
1,C=CCOc1nc2c(c(=O)n(C)c(=O)n2C)n1Cc1ccc(Cl)cc1,-6.18% (inactive)
2,COc1ccc(CCNC(=O)CCC(=O)N2CCOc3ccc(Cl)cc32)cc1OC,-4.82% (inactive)
3,CCOC(=O)N1CCN(CC(c2ccccc2)c2ccccc2)CC1,-2.51% (inactive)
4,COc1ccccc1NC(=O)Cn1cc(C(=O)C2CC2)c2ccccc21,-17.6% (inactive)
5,CCC(CC)CN1C(N(C)C)=NC[C@@H]1CC(C)C,-2.51% (inactive)
6,CCOC(=O)C1CCCN(S(=O)(=O)c2ccc(S(=O)(=O)N3CCCC3)cc2)C1 (stereo not given),-6.66% (inactive)
7,CN(CC(=O)NCc1ccc2c(c1)OCO2)S(=O)(=O)c1ccc(Br)s1,11.1% (inactive)
8,Cc1cccc(CCN2C(N(C)C)=NC[C@@H]2CC(C)C)c1,-11.9% (inactive)
9,O=C1C=C(N2CCOCC2)c2ccccc2C1=O,-0.716% (inactive)
10,COc1cc(OC)c(OC)cc1/C=C1\CC(C)C/C(=C\c2cc(OC)c(OC)cc2OC)C1=O (stereo not given),9.81% (inactive)
11,Cc1ccc(C)c(S(=O)(=O)Nc2ccc(-n3cnnn3)cc2)c1,-0.783% (inactive)
12,CC1(Cc2ccc(OC(F)(F)F)cc2)C(=O)Nc2c(Cl)ccc(Cl)c21 (stereo not given),-0.472% (inactive)
13,Cc1nn(Cc2c(Cl)cccc2Cl)c(C)c1NC(=O)c1cn(-c2ccccc2)nc1-c1ccccc1,-1.4% (inactive)
14,Cc1nn(Cc2noc(C(=O)NC3CCC(C)CC3)n2)c(C)c1Br (stereo not given),-0.596% (inactive)
15,CCOC(=O)CC1CCCCN1C(=O)c1cc(COc2cccc3cnccc23)on1 (stereo not given),-18.8% (inactive)
16,OC(c1ccccc1)C(O)C(c1ccccc1)N1CCCCC1 (stereo not given),-8.45% (inactive)
17,CCCOc1ccc2oc(=O)c3c(c2c1)CCCN3C(=O)CN1CCN(c2ncccn2)CC1,-4.39% (inactive)
18,OCCCNc1nccc(-c2cc(Nc3cccc(Cl)c3)ncn2)n1,-12% (inactive)
19,OCCCNc1cc(-c2ccnc(Nc3cccc(Cl)c3)n2)ccn1,-19% (inactive)
20,COc1ccc(OC)c(C(c2nnnn2Cc2ccccc2)N2CCN(C3CCCCC3)CC2)c1 (stereo not given),-9.05% (inactive)
21,O=S(=O)(c1ccc(Cl)cc1)n1ccc2cccnc21,0.483% (inactive)
22,Cc1sc2ncnc(N3CCN(S(=O)(=O)c4ccccc4)CC3)c2c1C,-22.3% (inactive)
23,O=C(CN1C(=O)C2CCCCC2C1=O)NC1CCCc2ccccc21 (stereo not given),-0.197% (inactive)
24,CCc1ccc(-n2c(O)c(C=NCCN(CC)CC)c(=O)[nH]c2=O)cc1,-6.43% (inactive)

row,Compound,"activity change, negative = cytotoxicity"
1,CC(C)c1nnc(NC(=O)c2nc(S(=O)(=O)Cc3ccccc3)ncc2Cl)s1,-6.87% (inactive)
2,O=C1CC(c2ccccc2)CC(O)=C1C=Nc1cccc(Cl)c1 (stereo not given),-7.86% (inactive)
3,CC(=O)N1CCN(C(=O)CCc2cc(C(C)(C)C)c(O)c(C(C)(C)C)c2)CC1,-8.85% (inactive)
4,COC(=O)[C@@]12CCCCN1[C@H](c1ccc(SC3CCCCC3)c(OC)c1)[C@@H]1C(=O)N(C)C(=O)[C@@H]12,-9.78% (inactive)
5,CCSc1nnc(NC(=O)c2nc(S(=O)(=O)Cc3ccc(F)cc3)ncc2Cl)s1,-8.21% (inactive)
6,CSc1nnc(NC(=O)c2nc(S(=O)(=O)Cc3cccc(C)c3)ncc2Cl)s1,-2.96% (inactive)
7,Cc1ccc(CS(=O)(=O)c2ncc(Cl)c(C(=O)Nc3nnc(C(C)C)s3)n2)cc1,-10.4% (inactive)
8,CC(C)(C)[C@@H]1COC(=O)[C@@H](NC(=O)OCC2c3ccccc3-c3ccccc32)C/C=C\C[C@@H](CC(=O)NCCO)C(=O)N1,-18.4% (inactive)
9,C[C@H]1COC(=O)[C@H](NC(=O)OCC2c3ccccc3-c3ccccc32)C/C=C\C[C@H](CC(=O)N(CCO)Cc2ccccc2)C(=O)N1,-2.09% (inactive)
10,O=C(CN1C(=O)c2ccccc2S1(=O)=O)c1ccc2c(c1)OCCCO2,4.26% (inactive)
11,COC(=O)[C@@]12CCCN1[C@H](c1ccc(-c3ccc(OC)cc3)cc1)[C@@H]1C(=O)N(C)C(=O)[C@@H]12,-1.78% (inactive)
12,O=C1/C(=C/c2ccccn2)SC(=S)N1Nc1ncc(C(F)(F)F)cc1Cl,-1.16% (inactive)
13,COc1cc(NC(=O)COc2cccc3c2OC(C)(C)C3)cc(OC)c1OC,-10.7% (inactive)
14,CCOC(=O)c1c(C)[nH]c(C(=O)COC(=O)[C@H](C)N2C(=O)C3CCCCC3C2=O)c1C (stereo not given in full),-1.04% (inactive)
15,CCOc1ccc(NS(=O)(=O)c2cc(C(=O)NCCN3CCOCC3)ccc2C)cc1,-2.87% (inactive)
16,Cc1c(C(=O)N(Cc2cccc(Br)c2)C2CCS(=O)(=O)C2)oc2ccccc12 (stereo not given),-1.47% (inactive)
17,CC1CCN(C(=O)c2ccc(N3C(=O)C4CCC(C)CC4C3=O)cc2)CC1 (stereo not given),3.34% (inactive)
18,Cc1c(CCOC(=O)CC23CC4CC(CC(C4)C2)C3)sc[n+]1CC(=O)c1ccc(Br)cc1,-13.8% (inactive)
19,COc1ccccc1-n1cc([C@@H]2C[C@H]3CN(c4ccccc4)C(=O)[C@]34CCCN24)cn1,-18.9% (inactive)
20,O=C(NNc1ccccc1)C(=O)NNS(=O)(=O)c1ccc(CCCl)cc1,-6.66% (inactive)
21,O=C(CN1C(=O)c2ccccc2S1(=O)=O)c1ccc(Cl)cc1Cl,-5.75% (inactive)
22,NC(=O)NC(CC(=O)NCCc1ccccn1)c1ccccc1Cl (stereo not given),-2.86% (inactive)
23,CC1(C)CC(=O)c2c(nc(SCC(=O)Nc3nsc(-c4ccccc4)n3)c(C#N)c2-c2ccccc2)C1,-5.76% (inactive)
24,CNS(=O)(=O)c1cccc(C(=O)OCc2cc(C(C)=O)ccc2OC)c1,0.463% (inactive)

row,Compound,"activity change, negative = cytotoxicity"
1,CCN1C(=O)[C@H]2[C@@H](c3ccc(-c4ccc(OC)cc4)cc3)N3CCC[C@@]3(C(=O)OC)[C@H]2C1=O,-3.76% (inactive)
2,Cc1ccc(S(=O)(=O)CCC(=O)OCC(=O)Nc2cc(S(=O)(=O)N3CCOCC3)ccc2C)cc1,3.15% (inactive)
3,CNC(=O)c1nnsc1S(=O)c1ccc(Cl)cc1 (stereo not given),-3.14% [at 16 µM] (inactive)
4,COCCn1c(SCC(=O)/C=C2\N(C)c3ccccc3C2(C)C)nnc1-c1ccncc1,-22% (inactive)
5,O=C1NCCOC(=O)[C@@H](Cc2ccc(F)cc2)CC/C=C/C[C@@H]1CC(=O)N(CCO)Cc1ccccc1,-6.06% (inactive)
6,Cc1cc(=O)oc2c3c(cc(OCC(=O)Nc4ccc(CCO)cc4)c12)OC(C)(C)CC3,-4.82% (inactive)
7,COc1c(CC=C(C)C)cc(C2CC(=O)c3c(O)cc(O)cc3O2)cc1CC=C(C)C (stereo not given),-9.16% (inactive)
8,O=C(Nc1cc(F)ccc1F)N1CCN(c2ccnc3cc(Cl)ccc23)CC1,-17% (inactive)
9,COc1ccccc1-n1ccnc(SCC(=O)NCc2ccccc2Cl)c1=O,-8.69% (inactive)
10,Cc1ccc(S(=O)(=O)NCCc2cc3ccc(C)cc3[nH]c2=O)cc1,-9.09% (inactive)
11,CC[C@H](C)C(=O)O[C@H]1C[C@@H](C)C=C2C=C[C@H](C)[C@H](CC[C@@H]3C[C@@H](O)CC(=O)O3)[C@H]21,-15.4% (inactive)
12,COc1ccc(S(=O)(=O)N2CCN(c3cc(-c4ccccc4)nc4ncnn34)CC2)cc1,5.43% (inactive)
13,O=C(CSc1ccccn1)Nc1nonc1[N+](=O)[O-],-17.3% (inactive)
14,C=CC[C@H](CC(=O)N(CCO)Cc1ccccc1)C(=O)NC[C@H](OC(=O)[C@@H](CC=C)Cc1ccc(F)cc1)c1ccccc1,-4.46% (inactive)
15,C=CCC[C@H](Cc1ccc(F)cc1)C(=O)OC[C@H](Cc1c[nH]c2ccccc12)NC(=O)[C@H](CC=C)CC(=O)N(CCO)Cc1ccccc1,-9.68% (inactive)
16,C=CCOc1nc2c(c(=O)n(C)c(=O)n2C)n1Cc1ccc(Cl)cc1Cl,-2.85% (inactive)
17,O=C(COC(=O)/C=C/c1ccc(OC(F)F)cc1)Nc1ccc2[nH]c(=O)[nH]c2c1,4.55% (inactive)
18,C[C@]12CC[C@H](O)CC1=CCC1C2CC[C@@]2(C)C1CCC21OCCO1 (stereo not given in full),-14.2% (inactive)
19,Cc1csc(=O)n1CC(=O)OCC(=O)c1c(N)n(C)c(=O)n(C)c1=O,-7.39% (inactive)
20,CS(=O)(=O)c1nc(-c2ccc(Br)cc2)cc(-c2ccccc2)c1C#N,-44% (inactive)
21,Cc1ccc2c(c1)c(C1=c3ccccc3=NC1=O)c(O)n2C,-17.2% (inactive)
22,CCCCN1CC(COCc2ccccc2)Oc2cccc(Oc3ccc(C)cc3)c2S1(=O)=O (stereo not given),-11.8% (inactive)
23,COc1ccc2c(c1OC)C(=O)N1c3ccccc3C(=O)N(c3ccccc3F)C21 (stereo not given),-5.72% (inactive)
